According to PubChem BioAssay (Tox21):
Results filed as inconclusive are left out. Active and inactive are the calls of the source. Unless noted, calls come from the whole dose curve; as a rule, active = well fitted curve in the direction sought with a large enough effect in the repeat runs; inconclusive = weak or mixed curves; inactive = no such curve, though single readings can be large; an effect the other way counts as inactive or inconclusive.

Key:
[1] = molecular target: Acetylcholinesterase (Homo sapiens) (UniProt P22303); test: Acetylcholinesterase (AChE) small molecule antagonists: enzyme-based qHTS assay (AID 1347397; calls by dose curve; note: nearly all actives have a fitted effect of over 55% in size); conditions: Potency: AChE enzyme activity inhibition; outcome: AChE enzyme activity inhibition
Acetylcholinesterase (Homo sapiens), sequence (P22303 whole entry, looked up): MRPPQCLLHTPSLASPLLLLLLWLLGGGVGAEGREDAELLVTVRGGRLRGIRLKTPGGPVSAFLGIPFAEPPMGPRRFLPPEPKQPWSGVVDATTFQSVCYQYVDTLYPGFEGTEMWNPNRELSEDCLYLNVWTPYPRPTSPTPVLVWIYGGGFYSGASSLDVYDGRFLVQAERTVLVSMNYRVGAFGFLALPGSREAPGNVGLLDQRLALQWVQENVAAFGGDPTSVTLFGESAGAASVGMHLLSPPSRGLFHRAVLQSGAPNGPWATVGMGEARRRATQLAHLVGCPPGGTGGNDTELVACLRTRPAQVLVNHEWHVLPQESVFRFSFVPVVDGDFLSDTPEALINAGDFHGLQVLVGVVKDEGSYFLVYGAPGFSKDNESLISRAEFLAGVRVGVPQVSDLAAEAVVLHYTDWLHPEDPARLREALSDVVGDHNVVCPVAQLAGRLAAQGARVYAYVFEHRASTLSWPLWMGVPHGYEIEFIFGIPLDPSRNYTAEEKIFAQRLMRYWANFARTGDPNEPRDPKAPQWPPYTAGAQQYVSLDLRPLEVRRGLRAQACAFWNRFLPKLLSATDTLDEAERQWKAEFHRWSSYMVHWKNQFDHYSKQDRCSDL
How it was run: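 rhAChE 50 mU/mL (dispensed) + cpd or DMSO, 30 min RT; add DTNB/acetylthiocholine cocktail, 10 min RT; colorimetric thiocholine readout. qHTS, 1536-well format.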

[2] = molecular target: Acetylcholinesterase (Homo sapiens) (UniProt P22303); test: Acetylcholinesterase (AChE) small molecule antagonists: fluorescence cell-based qHTS assay (AID 1347398; calls by dose curve; note: nearly all actives have a fitted effect of over 50% in size); conditions: Potency: AChE activity; outcome: AChE activity
How it was run: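 Read-out is Thiolite Green fluorescence at Ex/Em = 490/520 nm, formed by reaction with thiocholine released when cellular AChE in SH-SY5Y cells hydrolyzes acetylthiocholine. Compounds were preincubated 30 min at 37 C before substrate.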

[3] = molecular target: Acetylcholinesterase (Homo sapiens) (UniProt P22303); test: Acetylcholinesterase (AChE) small molecule antagonists: enzyme-based qHTS assay with human liver microsomes (AID 1347399; calls by dose curve; note: nearly all actives have a fitted effect of over 60% in size); conditions: Potency: qHTS inhibition; outcome: qHTS inhibition
How it was run: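 Recombinant human AChE (50 mU/mL in the enzyme mix) and human liver microsomes (0.25 mg/mL final) were preincubated with compound and NADPH (0.25 mg/mL final) for 30 min at 37 C. Acetylthiocholine/DTNB was then added; thiocholine was read colorimetrically after 10 min at room temperature.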

[4] = qHTS assay for small molecule agonists of the p53 signaling pathway (AID 651631; calls by dose curve; note: nearly all actives have a fitted effect of over 15% in size)
How it was run: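 We treat p53RE-bla HCT-116 cells with compounds for 16 h at 37 °C, add LiveBLAzer B/G FRET substrate for 2 h at room temperature, and measure fluorescence intensity.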

[5] = qHTS assay for small molecules that induce genotoxicity in human embryonic kidney cells expressing luciferase-tagged ATAD5 (AID 651632); note: nearly all actives have a fitted effect of over 15% in size
How it was run: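 HEK293T cells carrying luciferase-tagged ATAD5 were given compound or DMSO vehicle and incubated 16 hr at 37C, 5% CO2. Luciferase activity was read after 30 min at room temperature with Amplite; a rise signals genotoxic stress.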

[6] = qHTS assay for small molecules that induce genotoxicity in human embryonic kidney cells expressing luciferase-tagged ATAD5 - cell viability (AID 651634; calls by dose curve; note: nearly all actives have a fitted effect of over 25% in size)
How it was run: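 HEK293T cells carrying luciferase-tagged ATAD5, 2,000 cells/well, exposed to compound for 15.5 hr at 37C. Viability read as live-cell protease activity by CellTiter-Fluor fluorescence after 30 min at 37C.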

[7] = qHTS assay for small molecule disruptors of the mitochondrial membrane potential - cell viability (AID 720634; calls by dose curve;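 note: human HepG2 liver cancer cells; series mostly up to about 83 µM; nearly all actives have a fitted effect of over 20% in size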)
How it was run: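 HepG2 cells, 2,000 per well, attached overnight, then treated 1 hr at 37 C, 5% CO2. Viability read as ATP by CellTiter-Glo luminescence after 30 min at room temperature. Read in the same wells as the m-MPI membrane-potential dye assay.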

[8] = qHTS assay to test for compound auto fluorescence at 590 nm (red) in HepG2 cells (AID 720674)
How it was run: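 We screened compounds on adherent HepG2 cells, incubating them for an hour at 37 C in 5% CO2 before reading emission at 590 nm under 540 nm excitation; values reflect equivalence to Rose Bengal sodium fluorescence.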

[9] = qHTS assay to test for compound auto fluorescence at 535 nm (green) in HepG2 cells (AID 720675)
[10] = qHTS assay to test for compound auto fluorescence at 590 nm (red) in HEK293 cells (AID 720679)
How it was run: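 Intensity at 540nm excitation and 590nm emission is reported as Rose Bengal sodium-equivalent autofluorescence. Measurements followed overnight exposure (37C, 5% CO2) of HEK293 cells, 2,000 per well, to 23 nL compound.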

[11] = qHTS assay to test for compound auto fluorescence at 535 nm (green) in HEK293 cells (AID 720680)
[12] = qHTS assay to test for compound auto fluorescence at 460 nm (blue) in HEK293 cell free culture (AID 720681)
How it was run: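 Blue fluorescence (Ex 405/Em 460 nm, triamterene-equivalent) was read immediately after pin transfer of compound or DMSO into medium (DMEM, 10% FBS) without cells.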

[13] = qHTS assay to test for compound auto fluorescence at 535 nm (green) in HEK293 cell free culture (AID 720682)
How it was run: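 Green-channel intensity (Ex/Em 485/535 nm) was recorded from compound-treated wells containing only DMEM with 10% FBS. Fluorescein provided the equivalency standard.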

[14] = qHTS assay to test for compound auto fluorescence at 590 nm (red) in HEK293 cell free culture (AID 720683)
How it was run: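 Red-channel autofluorescence of compounds in culture medium (DMEM, 10% FBS), no cells, measured at 540/590 nm. Rose Bengal sodium is the reference fluorophore for equivalence.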

[15] = qHTS assay to test for compound auto fluorescence at 590 nm (red) in HepG2 cell free culture (AID 720684)
How it was run: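 Steps: dispense MEM/10% FBS medium, no cells; pin compound or DMSO vehicle; read red channel, Ex/Em 540/590 nm. Output given as Rose Bengal sodium equivalents.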

[16] = qHTS assay to test for compound auto fluorescence at 460 nm (blue) in HepG2 cell free culture (AID 720685)
How it was run: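 Compound (23 nL) or DMSO pinned into cell-free MEM with 10% FBS; blue fluorescence read at 405/460 nm excitation/emission, expressed as auto-fluorescence equivalency to triamterene.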

[17] = qHTS assay to test for compound auto fluorescence at 460 nm (blue) in HepG2 cells (AID 720687)
How it was run: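 Blue-channel autofluorescence (Ex/Em 405/460 nm, triamterene-equivalent) was measured after 1 hr compound exposure at 37 C, 5% CO2. Cells were HepG2, plated overnight at 37 C in MEM plus 10% FBS.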

[18] = molecular target: Glucocorticoid receptor (Homo sapiens) (UniProt P04150); test: qHTS assay to identify small molecule agonists of the glucocorticoid receptor (GR) signaling pathway (AID 720691; active = well fitted activation curve with a large enough effect in the signal ratio in the repeat runs, not every such curve was filed as active; the % refers to the signal ratio)
Glucocorticoid receptor (Homo sapiens), sequence (P04150 whole entry, looked up): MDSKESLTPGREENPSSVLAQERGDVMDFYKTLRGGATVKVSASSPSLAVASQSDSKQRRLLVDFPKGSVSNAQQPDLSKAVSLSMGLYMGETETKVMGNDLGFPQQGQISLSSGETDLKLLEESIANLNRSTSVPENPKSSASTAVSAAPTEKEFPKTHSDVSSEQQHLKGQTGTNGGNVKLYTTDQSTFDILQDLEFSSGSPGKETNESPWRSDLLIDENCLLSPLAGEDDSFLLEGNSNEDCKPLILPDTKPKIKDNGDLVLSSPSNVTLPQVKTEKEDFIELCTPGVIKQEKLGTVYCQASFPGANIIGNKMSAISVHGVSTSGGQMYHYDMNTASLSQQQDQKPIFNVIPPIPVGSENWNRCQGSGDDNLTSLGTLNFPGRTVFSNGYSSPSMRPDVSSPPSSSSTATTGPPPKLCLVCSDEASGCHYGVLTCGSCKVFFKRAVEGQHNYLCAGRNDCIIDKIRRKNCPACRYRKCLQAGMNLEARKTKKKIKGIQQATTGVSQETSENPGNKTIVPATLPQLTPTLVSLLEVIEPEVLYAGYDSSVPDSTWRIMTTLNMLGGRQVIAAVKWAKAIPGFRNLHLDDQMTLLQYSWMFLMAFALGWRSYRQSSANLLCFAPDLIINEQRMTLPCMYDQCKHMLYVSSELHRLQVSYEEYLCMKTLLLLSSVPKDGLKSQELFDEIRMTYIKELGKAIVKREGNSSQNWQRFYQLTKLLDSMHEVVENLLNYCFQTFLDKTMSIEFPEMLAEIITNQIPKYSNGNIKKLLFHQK
How it was run: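 GR-bla HeLa cells carrying a GRE-driven beta-lactamase reporter, exposed to compounds for 18 h at 37 C. Reporter activation read as fluorescence after 2 h with LiveBLAzer B/G FRET substrate at room temperature.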

[19] = molecular target: Glucocorticoid receptor (Homo sapiens) (UniProt P04150); test: qHTS assay to identify small molecule antagonists of the glucocorticoid receptor (GR) signaling pathway (AID 720692; active = well fitted inhibition curve with a large enough effect in the signal ratio in the repeat runs, not every such curve was filed as active; the % refers to the signal ratio)
How it was run: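 GR-bla HeLa cells carrying a GRE-driven beta-lactamase reporter received compound after 4 h plating, then dexamethasone (5 nM final). After 18 h at 37C, the FRET substrate was loaded for 2 h at room temperature and fluorescence read.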

[20] = qHTS assay to identify small molecule antagonists of the glucocorticoid receptor (GR) signaling pathway - cell viability counter screen (AID 720693); note: nearly all actives have a fitted effect of over 55% in size
[21] = molecular target: Androgen receptor (Homo sapiens) (UniProt P10275); test: qHTS assay to identify small molecule antagonists of the androgen receptor (AR) signaling pathway (AID 743035; active = well fitted inhibition curve with a large enough effect in the signal ratio in the repeat runs, not every such curve was filed as active; the % refers to the signal ratio)
Androgen receptor (Homo sapiens), sequence (P10275 whole entry, looked up): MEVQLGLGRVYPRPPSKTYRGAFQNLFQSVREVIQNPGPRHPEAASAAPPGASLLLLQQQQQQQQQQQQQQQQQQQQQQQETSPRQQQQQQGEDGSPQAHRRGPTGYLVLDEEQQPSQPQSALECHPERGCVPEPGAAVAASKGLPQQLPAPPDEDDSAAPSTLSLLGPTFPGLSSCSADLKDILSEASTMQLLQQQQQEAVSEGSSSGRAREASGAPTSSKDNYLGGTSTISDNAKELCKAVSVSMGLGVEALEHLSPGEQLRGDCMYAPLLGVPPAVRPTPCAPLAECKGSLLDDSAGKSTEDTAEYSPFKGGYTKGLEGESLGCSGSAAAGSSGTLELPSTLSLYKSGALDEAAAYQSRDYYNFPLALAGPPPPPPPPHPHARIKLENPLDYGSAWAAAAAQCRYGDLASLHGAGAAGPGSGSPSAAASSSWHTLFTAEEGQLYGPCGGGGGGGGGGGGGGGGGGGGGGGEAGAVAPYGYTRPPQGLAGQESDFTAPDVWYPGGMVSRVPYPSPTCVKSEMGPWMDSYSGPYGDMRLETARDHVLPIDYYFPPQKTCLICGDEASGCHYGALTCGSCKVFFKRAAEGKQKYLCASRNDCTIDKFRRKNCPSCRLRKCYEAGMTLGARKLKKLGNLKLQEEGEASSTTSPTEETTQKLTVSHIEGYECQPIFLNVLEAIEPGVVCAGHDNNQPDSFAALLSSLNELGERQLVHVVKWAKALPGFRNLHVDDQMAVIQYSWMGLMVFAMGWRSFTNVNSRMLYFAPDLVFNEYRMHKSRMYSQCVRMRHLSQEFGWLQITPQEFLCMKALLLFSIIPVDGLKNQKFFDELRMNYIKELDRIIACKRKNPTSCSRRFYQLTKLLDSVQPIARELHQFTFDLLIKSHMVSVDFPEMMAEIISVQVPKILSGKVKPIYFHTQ
How it was run: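 HEK293 cells stably carrying UAS-beta-lactamase reporter, 2,000/well, given compounds plus R1881 agonist and incubated 16 h at 37C. LiveBLAzer B/G FRET substrate then added for 2 h at room temperature before fluorescence reading.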

[22] = molecular target: Androgen receptor (Homo sapiens) (UniProt P10275); test: qHTS assay to identify small molecule agonists of the androgen receptor (AR) signaling pathway (AID 743036; active = well fitted activation curve with a large enough effect in the signal ratio in the repeat runs, with a control signal flat, not every such curve was filed as active; the % refers to the signal ratio)
How it was run: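 Cell-based FRET reporter assay: HEK293 line with a UAS-beta-lactamase construct, compounds added in DMSO, 16 h exposure at 37C, then 2 h substrate step at room temperature and fluorescence intensity read.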

[23] = molecular target: Androgen receptor (Homo sapiens) (UniProt P10275); test: qHTS assay to identify small molecule agonists of the androgen receptor (AR) signaling pathway using the MDA cell line (AID 743040; note: nearly all actives have a fitted effect of over 20% in size)
How it was run: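 Cells plated, 5 h at 37C/0% CO2; compound or DMSO pinned; 16 h at 37C; ONE-Glo added; luminescence measured after 30 min at room temperature. Reporter line: MDA-kb2 with MMTV-luciferase responsive to AR and GR.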

[24] = molecular target: Androgen receptor (Homo sapiens) (UniProt P10275); test: qHTS assay to identify small molecule antagonists of the androgen receptor (AR) signaling pathway using the MDA cell line (AID 743042; note: nearly all actives have a fitted effect of over 55% in size)
How it was run: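 Antagonist mode: compounds plus R1881 agonist added to MDA-kb2 AR-luc cells, incubated 16 h at 37C. Luciferase reporter luminescence quantified, with multiplexed CellTiter-Fluor readout for cell viability.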

[25] = qHTS assay to identify small molecule antagonists of the thyroid receptor (TR) signaling pathway - cell viability counter screen (AID 743064); note: nearly all actives have a fitted effect of over 50% in size
How it was run: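 In rat pituitary GH3.TRE-Luc reporter cells co-exposed to compound and 1 nM T3 for 23.5 h, cytotoxicity was assessed with CellTiter-Fluor in the same wells, read by fluorescence.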

[26] = qHTS assay to identify small molecule antagonists of the thyroid receptor (TR) signaling pathway (AID 743065); note: series mostly up to about 70 µM; nearly all actives have a fitted effect of over 55% in size
How it was run: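 Antagonism measured as loss of luciferase signal in GH3 cells stably carrying a TRE-luciferase reporter, co-treated with compound and T3 (1 nM final) for 23.5 h at 37 C. Viability was read in the same well by CellTiter-Fluor.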

[27] = tested on: thyroid hormone receptor (rat, GH3 cells); test: qHTS assay to identify small molecule agonists of the thyroid receptor (TR) signaling pathway (AID 743066; calls by dose curve)
[28] = molecular target: Estrogen receptor (Homo sapiens) (UniProt P03372); test: qHTS assay to identify small molecule antagonists of the estrogen receptor alpha (ER-alpha) signaling pathway (AID 743069; active = well fitted curve in the direction sought with a large enough effect in the signal ratio in the repeat runs, not every such curve was filed as active; the % refers to the signal ratio)
Estrogen receptor (Homo sapiens), sequence (P03372 whole entry, looked up): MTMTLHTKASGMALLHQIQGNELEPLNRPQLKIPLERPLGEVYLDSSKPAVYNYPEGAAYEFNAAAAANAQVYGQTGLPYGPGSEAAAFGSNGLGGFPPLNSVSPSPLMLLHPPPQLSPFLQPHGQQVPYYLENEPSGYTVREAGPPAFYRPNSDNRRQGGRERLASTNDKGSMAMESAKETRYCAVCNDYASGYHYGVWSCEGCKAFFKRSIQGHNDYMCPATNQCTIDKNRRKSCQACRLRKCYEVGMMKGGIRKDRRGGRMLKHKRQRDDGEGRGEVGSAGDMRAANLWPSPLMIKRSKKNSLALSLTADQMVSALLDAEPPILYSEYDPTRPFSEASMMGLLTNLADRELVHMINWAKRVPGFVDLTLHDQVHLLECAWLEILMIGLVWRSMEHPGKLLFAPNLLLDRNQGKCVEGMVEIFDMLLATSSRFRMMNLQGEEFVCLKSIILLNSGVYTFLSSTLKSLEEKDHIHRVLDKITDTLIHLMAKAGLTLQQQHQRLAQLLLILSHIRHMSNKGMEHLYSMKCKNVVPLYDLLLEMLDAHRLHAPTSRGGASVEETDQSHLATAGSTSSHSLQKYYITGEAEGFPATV
How it was run: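 ER-alpha-UAS-bla GripTite HEK293 line; 2% charcoal-stripped FBS overnight; plated, 4 hr 37C/5% CO2; cpd in DMSO + 17beta-estradiol, 18 hr 37C; LiveBLAzer B/G FRET substrate 2 hr RT; fluorescence intensity.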

[29] = qHTS assay to identify small molecule antagonists of the estrogen receptor alpha (ER-alpha) signaling pathway - cell viability counter screen (AID 743074; calls by dose curve;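 note: HEK293 cells carrying ER-alpha-UAS-bla reporter stimulated with 17beta-estradiol; nearly all actives have a fitted effect of over 45% in size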)
[30] = molecular target: Estrogen receptor (Homo sapiens) (UniProt P03372); test: qHTS assay to identify small molecule agonists of the estrogen receptor alpha (ER-alpha) signaling pathway (AID 743075; calls by dose curve;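 note: HEK293 GripTite cells with ER-alpha and UAS-driven beta-lactamase reporter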)
[31] = molecular target: Estrogen receptor (Homo sapiens) (UniProt P03372); test: qHTS assay to identify small molecule agonists of the estrogen receptor alpha (ER-alpha) signaling pathway using the BG1 cell line (AID 743079); note: nearly all actives have a fitted effect of over 20% in size
[32] = qHTS assay to identify small molecule antagonists of the estrogen receptor alpha (ER-alpha) signaling pathway using the BG1 cell line (AID 743080; calls by dose curve;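 note: BG1 cells stimulated with 17beta-estradiol alongside compound; series mostly up to about 70 µM; nearly all actives have a fitted effect of over 25% in size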)
How it was run: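 BG1Luc4E2, endogenous ER-alpha, 4xERE-luc; 5 d charcoal-stripped FBS, phenol red free; 24 h plating; cpd + 17beta-estradiol 21.5 h, 37 C/5% CO2; CellTiter-Fluor viability 30 min, then ONE-Glo luciferase 30 min RT.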

Aromatase (Homo sapiens) = Aromatase (Homo sapiens) (UniProt P11511); test: qHTS assay to identify aromatase inhibitors (AID 743083)
Aromatase (Homo sapiens), sequence (P11511 whole entry, looked up): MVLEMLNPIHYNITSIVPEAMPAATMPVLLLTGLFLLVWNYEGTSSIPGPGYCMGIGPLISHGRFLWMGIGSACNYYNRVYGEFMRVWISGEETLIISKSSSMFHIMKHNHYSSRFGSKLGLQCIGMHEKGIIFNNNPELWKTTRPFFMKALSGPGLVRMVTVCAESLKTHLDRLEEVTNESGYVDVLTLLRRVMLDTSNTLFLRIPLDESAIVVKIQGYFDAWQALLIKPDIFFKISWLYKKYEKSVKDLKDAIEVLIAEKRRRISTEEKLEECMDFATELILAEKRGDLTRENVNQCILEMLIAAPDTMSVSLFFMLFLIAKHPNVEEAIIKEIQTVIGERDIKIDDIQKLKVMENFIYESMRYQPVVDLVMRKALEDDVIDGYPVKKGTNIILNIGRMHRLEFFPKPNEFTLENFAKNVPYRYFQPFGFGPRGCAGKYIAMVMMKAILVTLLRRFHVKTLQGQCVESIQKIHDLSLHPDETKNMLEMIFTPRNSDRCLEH

[33] = qHTS assay to identify aromatase inhibitors - cell viability counter screen (AID 743084)
[34] = molecular target: Aryl hydrocarbon receptor (Homo sapiens) (UniProt P35869); test: qHTS assay to identify small molecule that activate the aryl hydrocarbon receptor (AhR) signaling pathway (AID 743085);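 note: HG2L7.5c1 human HepG2 liver cells with stably integrated DRE-driven firefly reporter; series mostly up to about 70 µM; nearly all actives have a fitted effect of over 15% in size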
Aryl hydrocarbon receptor (Homo sapiens), sequence (P35869 whole entry, looked up): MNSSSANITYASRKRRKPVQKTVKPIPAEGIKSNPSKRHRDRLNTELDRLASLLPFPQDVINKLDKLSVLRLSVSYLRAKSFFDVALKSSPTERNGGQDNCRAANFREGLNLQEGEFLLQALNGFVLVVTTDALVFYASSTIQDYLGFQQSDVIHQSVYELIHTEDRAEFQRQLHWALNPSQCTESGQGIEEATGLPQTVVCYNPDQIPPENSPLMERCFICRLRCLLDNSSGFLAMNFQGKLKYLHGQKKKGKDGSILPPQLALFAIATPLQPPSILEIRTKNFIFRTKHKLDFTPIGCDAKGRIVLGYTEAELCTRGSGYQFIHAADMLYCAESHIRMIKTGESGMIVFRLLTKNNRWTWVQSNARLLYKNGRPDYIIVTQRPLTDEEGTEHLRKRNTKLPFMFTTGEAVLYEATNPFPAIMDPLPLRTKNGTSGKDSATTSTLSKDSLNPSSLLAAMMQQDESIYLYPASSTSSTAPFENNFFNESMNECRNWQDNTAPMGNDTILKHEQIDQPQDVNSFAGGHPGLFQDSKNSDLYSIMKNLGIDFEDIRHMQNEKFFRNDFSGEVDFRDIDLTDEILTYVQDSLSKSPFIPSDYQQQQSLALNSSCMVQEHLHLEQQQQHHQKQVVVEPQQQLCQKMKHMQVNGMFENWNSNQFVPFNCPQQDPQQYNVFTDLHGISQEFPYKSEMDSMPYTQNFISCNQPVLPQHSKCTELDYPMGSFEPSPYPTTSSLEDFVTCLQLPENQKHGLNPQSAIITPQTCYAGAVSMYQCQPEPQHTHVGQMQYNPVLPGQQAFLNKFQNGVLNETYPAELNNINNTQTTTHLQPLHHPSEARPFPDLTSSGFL
How it was run: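 AhR agonist activity is inferred from enhanced light output of a DRE-controlled firefly luciferase reporter in HepG2 cells, measured with ONE-Glo following 24 h treatment at 37C.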

[35] = qHTS assay to identify small molecule that activate the aryl hydrocarbon receptor (AhR) signaling pathway - cell viability counter screen (AID 743086);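 note: HepG2 liver cells carrying the AhR DRE luciferase reporter; series mostly up to about 70 µM; nearly all actives have a fitted effect of over 45% in size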
How it was run: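 Cytotoxicity counter screen: CellTiter-Fluor signal (30 min, 37 C) in 4000 HepG2 cells/well carrying the DRE-luciferase reporter, following 24 h compound exposure at 37 C.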

[36] = molecular target: Peroxisome proliferator-activated receptor gamma (Homo sapiens) (UniProt P37231); test: qHTS assay to identify small molecule agonists of the peroxisome proliferator-activated receptor gamma (PPARg) signaling pathway (AID 743094; active = well fitted activation curve with a large enough effect in the signal ratio in the repeat runs, not every such curve was filed as active; the % refers to the signal ratio)
Peroxisome proliferator-activated receptor gamma (Homo sapiens), sequence (P37231 whole entry, looked up): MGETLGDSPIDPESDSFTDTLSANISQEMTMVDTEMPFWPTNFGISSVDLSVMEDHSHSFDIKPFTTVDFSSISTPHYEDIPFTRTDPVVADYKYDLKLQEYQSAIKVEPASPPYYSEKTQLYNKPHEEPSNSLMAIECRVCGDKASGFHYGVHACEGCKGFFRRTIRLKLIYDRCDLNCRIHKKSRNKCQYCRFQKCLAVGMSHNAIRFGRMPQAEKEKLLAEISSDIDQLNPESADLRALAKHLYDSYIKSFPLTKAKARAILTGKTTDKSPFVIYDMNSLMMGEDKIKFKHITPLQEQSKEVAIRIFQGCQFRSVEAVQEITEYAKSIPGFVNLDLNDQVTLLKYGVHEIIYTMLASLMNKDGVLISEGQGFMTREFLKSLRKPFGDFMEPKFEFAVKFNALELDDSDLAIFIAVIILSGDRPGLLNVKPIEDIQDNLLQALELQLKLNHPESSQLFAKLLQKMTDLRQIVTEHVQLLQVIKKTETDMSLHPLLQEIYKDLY
How it was run: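 GeneBLAzer PPARg UAS-bla HEK293H cells were plated, rested 5 h, then exposed to compounds for 17 h at 37C. Beta-lactamase activity was read by LiveBLAzer B/G FRET substrate fluorescence after 1 h at room temperature.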

Measured: Potency

CC1=C(C=O)C(C)(C)CC=C1
inactive: [1] | [2] | [3]

O=C(OCC1(COC(=O)c2cccnc2)CCCC(COC(=O)c2cccnc2)(COC(=O)c2cccnc2)C1O)c1cccnc1
inactive: [1] | [2] | [3]

CNC(C)CC1CCCCC1 (stereo not given)
not listed: [1] | [2] | [3]
inactive: all other assays above

COC(=O)c1ccc(C)cc1C1=NC(C)(C(C)C)C(=O)N1 (stereo not given)
inactive: [2] | [3]

C[C@H](CCC(=O)O)[C@H]1CC[C@H]2[C@@H]3CC[C@@H]4C[C@H](O)CC[C@]4(C)[C@H]3CC[C@]12C
inactive: [1] | [2] | [3]
